Screening results deposited in PubChem BioAssay by several laboratories.
TRPM1 prom inh: MITF TRPM1 promoter inhibition in SK-MEL-5 cells; SK-MEL-5 TRPM1 promoter luciferase, 24 h; inhibition, % at 12.5 µM; 330,000 tested, 0.83% active;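 active means mean inhibition across replicates of 60% or more, whatever share of single replicates reaches that level; inconclusive means some that reach 60%, reason not given; inactive means mean inhibition across replicates below 60%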
Peg3 prom inh-1: inhibitors of Peg3 promoter. HeLa PEG-Prom luciferase reporter, luminescence, overnight. inhibition, % at 20 µM. 360,000 tested, 1.7% active. AID 588405;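 active means inhibition of at least 50% at 20 µM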
LMP1 NFkB inh: Epstein-Barr LMP1 NF-kappaB reporter inhibition; inhibition, % at 12.5 µM; 350,000 tested, 0.69% active; LMP1-induced NF-kappaB luciferase reporter cells, luminescence; in the data active means inhibition above about 41%; inconclusive means no clear call, values can overlap the other calls;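 further: 0% = neutral control wells and 100% = reference inhibitor control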
Shn3 inh set2: inhibitors of Schnurri-3 3'UTR reporter in osteoblasts. Clone20 osteoblast Shn3 3'UTR firefly luciferase, 24 h. inhibition, % at 12.5 µM. 360,000 tested, 0.52% active;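 active means mean inhibition of at least 75% with every replicate also reaching 75%; inconclusive means mean inhibition at least 75% but some replicate below; inactive means mean inhibition below 75%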;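 further: 0% = median of neutral control wells and 100% = pilot-screen positive control compound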
TWEAK-Fn14 inh: blocks TWEAK-Fn14 interaction in a reporter cell assay; TWEAK-stimulated Fn14 reporter cells, luciferase luminescence, 8 h; inhibition, % at 10 µM; 360,000 tested, 2% active; AID 1159606; in the data active means inhibition above about 50%
TROY signal inh: blocks TROY-dependent signaling in reporter cells. Q293 LMP1-TROYcd NF-kB luciferase reporter, 4 h. inhibition, % at 10 µM. 360,000 tested, 0.98% active;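 active means compounds whose plate-normalised and pattern-corrected inhibition of the luciferase reporter signal at the single screening dose is 50% or more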
Peg3 prom inh-2: confirmation of Peg3 promoter inhibitors; shares compounds with Peg3 prom inh-1; HeLa PEG-Prom luciferase reporter, luminescence, overnight; inhibition, % at 20 µM; 1,300 tested, 84% active; AID 602417;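 active means at 20 µM dose, 40% or more inhibition averaged across four replicates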
Starred values were filed as active, the others as inactive; ! = repeats disagree. This is a sample that favours compounds with a hit; in the whole collection about 4.1% have one here.

Results for CN(C)CCCNC(=O)/C(=C/c1ccc(-c2ccc([N+](=O)[O-])cc2)o1)NC(=O)c1ccccc1 ?
TRPM1 prom inh: -9; Peg3 prom inh-1: -15; LMP1 NFkB inh: 5; Shn3 inh set2: -7; TWEAK-Fn14 inh: -10; TROY signal inh: -9

What do the screens show for `N/C(=N\OC(=O)c1ccccc1)C(C(=O)NOC(=O)c1ccccc1)C1CCCCC1` (centres undefined)?
TRPM1 prom inh: 5; Peg3 prom inh-1: 86*; LMP1 NFkB inh: -50; Shn3 inh set2: 59; TWEAK-Fn14 inh: -5; TROY signal inh: -48; Peg3 prom inh-2: 97*

What do the screens show for `O=C(NCCCNC(=O)c1cc(Cl)ccc1Cl)c1ccco1`?
TRPM1 prom inh: 6; Peg3 prom inh-1: -8; LMP1 NFkB inh: -8; Shn3 inh set2: 7; TWEAK-Fn14 inh: 20; TROY signal inh: 7

How did CCN(CC(=O)Nc1ccccc1C(F)(F)F)C(=O)CSCc1ccc(C)cc1 do in these assays?
TRPM1 prom inh: 0; Peg3 prom inh-1: 21; LMP1 NFkB inh: -1; Shn3 inh set2: 12; TWEAK-Fn14 inh: 2; TROY signal inh: -4

Results for CCCCNC(=O)C1c2ccccc2OCC(=O)N1CCc1ccccc1 (centres undefined) ?
TWEAK-Fn14 inh: -5; TROY signal inh: 10

Results for O=C(c1cc(C2CC2)on1)N1CCN(C(c2ccccc2)c2ccccc2)CC1 ?
Peg3 prom inh-1: 0; LMP1 NFkB inh: -27; Shn3 inh set2: 7; TWEAK-Fn14 inh: 11; TROY signal inh: -11

Results for Cc1ccc(NC(=S)N(CCN2CCOCC2)Cc2cc3cc4c(cc3[nH]c2=O)OCCO4)cc1 ?
TRPM1 prom inh: 11; Peg3 prom inh-1: 24; LMP1 NFkB inh: -4; Shn3 inh set2: 7; TWEAK-Fn14 inh: 4; TROY signal inh: 3

How did O=C(Cn1ncc(Cl)c(Cl)c1=O)N1CCN(Cc2ccccc2)CC1 do in these assays?
TRPM1 prom inh: 98*; Peg3 prom inh-1: 103*; LMP1 NFkB inh: 88*; Shn3 inh set2: 61; TWEAK-Fn14 inh: 87*; TROY signal inh: 56*; Peg3 prom inh-2: 95*

How did CCCN1C/C(=C/c2cccc([N+](=O)[O-])c2)C(=O)/C(=C/c2cccc([N+](=O)[O-])c2)C1 do in these assays?
TRPM1 prom inh: 100*; Peg3 prom inh-1: 111*; LMP1 NFkB inh: 88*; Shn3 inh set2: 18; TWEAK-Fn14 inh: 7; TROY signal inh: 2; Peg3 prom inh-2: 71*

What do the screens show for `COc1ccc(-c2cc(-c3nnc(COC(=O)c4ccc(O)cc4)o3)c3ccccc3n2)cc1OC`?
TRPM1 prom inh: -3; Peg3 prom inh-1: 52*; LMP1 NFkB inh: 19; Shn3 inh set2: -5; TWEAK-Fn14 inh: 31; TROY signal inh: 0; Peg3 prom inh-2: 34

How did O=c1cc2oc3cc(O)c(O)cc3c(-c3ccccc3[N+](=O)[O-])c-2cc1O do in these assays?
TRPM1 prom inh: 45; Peg3 prom inh-1: 60*; LMP1 NFkB inh: 23; Shn3 inh set2: 25; TWEAK-Fn14 inh: 45; TROY signal inh: 37; Peg3 prom inh-2: 75*

What do the screens show for `CCC(C)Sc1ccc(-c2nc3cc(C)ccn3c2NC2CCCCC2)cc1` (centres undefined)?
TRPM1 prom inh: -44; Peg3 prom inh-1: -137; LMP1 NFkB inh: 1; Shn3 inh set2: -2; TWEAK-Fn14 inh: -23; TROY signal inh: -26

Results for Cn1c(=O)c2c(ncn2CC(=O)Nc2nccs2)n(C)c1=O ?
TRPM1 prom inh: -2; Peg3 prom inh-1: 3; LMP1 NFkB inh: 1; Shn3 inh set2: -8; TWEAK-Fn14 inh: 23; TROY signal inh: -5

Results for O=Nc1c(-c2c(O)[nH]c3cc(Br)ccc23)[nH]c2ccccc12 ?
TRPM1 prom inh: -5; Peg3 prom inh-1: 101*; LMP1 NFkB inh: -59; Shn3 inh set2: -50; TWEAK-Fn14 inh: 91*; TROY signal inh: 69*; Peg3 prom inh-2: 98*

Results for Clc1ccc(CN2CCc3c([nH]c4ccccc34)C2)cc1Cl ?
TRPM1 prom inh: 3; Peg3 prom inh-1: 81*; LMP1 NFkB inh: -10; Shn3 inh set2: 1; TWEAK-Fn14 inh: -2; TROY signal inh: -3; Peg3 prom inh-2: 23

What do the screens show for `Cc1cc(NC(=S)Nc2ccc(C)c(Cl)c2)n[nH]1`?
TRPM1 prom inh: -87; Peg3 prom inh-1: -347; LMP1 NFkB inh: -25; Shn3 inh set2: -83; TWEAK-Fn14 inh: -15; TROY signal inh: -53

How did CC(=O)N1CCN(C(=O)c2cccc(S(=O)(=O)NCc3ccccc3)c2)CC1 do in these assays?
TRPM1 prom inh: 4; Peg3 prom inh-1: -16; LMP1 NFkB inh: 0; Shn3 inh set2: -13; TWEAK-Fn14 inh: 15; TROY signal inh: -14

Results for CCN1CCN(Cc2ccc(NC(=O)c3cc(NC(=O)c4ccno4)cc(OC)c3)cc2C(F)(F)F)CC1 ?
TRPM1 prom inh: -4; Peg3 prom inh-1: 62*!; LMP1 NFkB inh: 1; Shn3 inh set2: 3; TWEAK-Fn14 inh: 7; TROY signal inh: -10; Peg3 prom inh-2: 48*

How did CCOc1ccc2c(ccc(/C=C/c3cc(C)c4cccnc4c3O)[n+]2C)c1 do in these assays?
TRPM1 prom inh: 75*; Peg3 prom inh-1: 101*; LMP1 NFkB inh: 0; Shn3 inh set2: 87*; TWEAK-Fn14 inh: 5; TROY signal inh: 4; Peg3 prom inh-2: 84*

How did O=C(Cn1cnc2ccccc21)Nc1cccc(S(=O)(=O)N2CCCC2)c1 do in these assays?
TRPM1 prom inh: 20; Peg3 prom inh-1: 2; LMP1 NFkB inh: 14; Shn3 inh set2: inconclusive; TWEAK-Fn14 inh: 15; TROY signal inh: 8

How did Cc1c(C(=O)NCCCN2CCCC2=O)oc2ccc(S(=O)(=O)N3CCOCC3)cc12 do in these assays?
TRPM1 prom inh: -6; Peg3 prom inh-1: 9; LMP1 NFkB inh: 2; Shn3 inh set2: -12; TWEAK-Fn14 inh: 12; TROY signal inh: 9

How did CCOC(=O)N1CCN(S(=O)(=O)c2ccc(C(=O)NNc3nc4c(C)cc(C)cc4s3)cc2)CC1 do in these assays?
Peg3 prom inh-1: 56*; Shn3 inh set2: 9; TWEAK-Fn14 inh: -7; TROY signal inh: -1; Peg3 prom inh-2: 92*

Results for COC1=C(Br)C(=O)c2ncccc2C1=O ?
TRPM1 prom inh: 65*; Peg3 prom inh-1: 100*; LMP1 NFkB inh: 4; Shn3 inh set2: 61; TWEAK-Fn14 inh: 10; TROY signal inh: -1; Peg3 prom inh-2: 99*

How did CCOC(=O)c1c(NC(=O)COc2ccccc2F)sc2c1CC(C)(C)NC2(C)C do in these assays?
TRPM1 prom inh: 71*; Peg3 prom inh-1: 86*; LMP1 NFkB inh: -22; Shn3 inh set2: -23; TWEAK-Fn14 inh: 21; TROY signal inh: 28; Peg3 prom inh-2: 80*
